Pf Dd2 growth: qHTS Primary assay for Inhibitors of Plasmodium falciparum Dd2 growth in vitro; P. falciparum Dd2 growth, SYBR Green, 72 h; Potency, µM (series often up to 28.9 µM), hits mostly inhibitors; 120,000 tested, 4.3% active; active = well fitted inhibition curve with a large enough effect; also: nearly all actives have a fitted effect of over 65% in size
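Readout: SYBR Green fluorescence, 485 nm excitation, 535 nm emission, after ~16 h lysis at 37C. Before that, Dd2-infected red cells (2.5% hematocrit) grew 72 h with compound, 29 uM top final concentration.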
Of the large screens only hits and unclear results are named; the others gave an inactive call. This excerpt belongs to a sample that is enriched for hits.

O=C(NCc1ccncc1)C1CN(S(=O)(=O)c2cccnc2)CC12CCCCC2 (configuration not stated)	none
Cc1ccc(C(=O)NC[C@H]2C[C@@H]3CCN2C[C@@H]3c2cc(-c3ccc(F)cc3)nn2C)cc1	none
CC1(C)CN(S(=O)(=O)N2CCCC2)CC1c1ccccc1 (configuration not stated)	none
CC(C)(C)c1ccc(NC(=O)OC[C@H]2C[C@@H]3CCN2C[C@@H]3c2cc(C3CCCC3)nc(-c3ccncc3)n2)cc1	Pf Dd2 growth 1µM
O=C(Nc1ccc(Oc2ccccc2)cc1)N[C@H]1CO[C@H]2[C@@H]1OC[C@@H]2n1cc(-c2ccccn2)nn1	none
O=C(C1CCCC1)N1CCCC(c2nc(C3CCOCC3)no2)C1 (configuration not stated)	none
COCc1cc(C)nc2sc3c(c12)NC(c1ccc(O)c(OC)c1)N(c1ccccc1)C3=O (configuration not stated)	none
COc1ccc(CN2CCC3(CC(C)=NO3)C2)cc1 (configuration not stated)	none
CCCNC(=O)c1ccc(-n2c(-c3ccccc3)cc3c2CCC(C)C3)cc1 (configuration not stated)	none
O=C(CCc1c[nH]c2ccccc12)N1[C@H]2CC[C@@H]1c1cnc(-c3ccccc3)nc1C2	none
CCC(CC)c1cc([C@H]2CN3CC[C@H]2C[C@@H]3CNC(=O)c2cccs2)nc(-c2ccncc2)n1	Pf Dd2 growth 0.25µM
CCCN1C(=O)c2[nH]nc(-c3ccccc3O)c2C1c1cccc(OCc2ccccc2)c1 (configuration not stated)	Pf Dd2 growth 4.5µM
COCc1cn(C[C@H]2C[C@@H](NC(=O)c3cc(C)on3)[C@H](O)[C@@H]2O)nn1	none
Cc1nn(-c2ccc(C(F)(F)F)cc2)c(C)c1[C@@H]1C=C[C@@H](NC(=O)COc2ccccc2)C1	none
CCOc1cc(C)c(CN2CCCC(O)(CN(C)C)C2)cc1C(C)C (configuration not stated)	Pf Dd2 growth 2.8µM
C#CCOc1ccc(-c2nnc(Nc3ccc(NC(C)=O)cc3)c3ccccc23)cc1	none
COc1ccc(-c2noc(-c3ccc(N4CCN(c5ccccc5)CC4)c([N+](=O)[O-])c3)n2)cc1	none
Cc1ccc(NC(=O)c2cc(S(=O)(=O)NCCc3ccc(Cl)cc3)ccc2F)cc1	none
Cn1nccc1C(=O)N1CCC2(CC1)CC(OCC1CC1)CCO2 (configuration not stated)	none
CCN1C(=O)CCc2cc(NC(=O)Cc3ccc(F)cc3)ccc21	none
Cc1ccc(-n2ncc(C(=O)NCCN3CCCC3)c2C2CCN(C(=O)OC(C)(C)C)CC2)cc1C	none
CSc1nccc(-c2ccccc2CO)n1	none
CCC(C)NC(=O)C(NC(=O)c1ccc(F)cc1)C1CCN(C(=O)c2cccc(F)c2)CC1 (configuration not stated)	none
CN1C[C@@H](NC(=O)Nc2ccc(F)cc2F)C[C@H]1c1nc(-c2ccncc2)no1	none
Cc1ccc(C)c(N2CCN(C(=O)CN3CCSc4ccccc43)CC2)c1	none
CCNC(=O)CCc1c(CC)nn(-c2ccccc2)c1Oc1ccccc1F	none
COc1ccccc1N1CCN(c2ccc(-c3nc(-c4ccccc4C)no3)cc2[N+](=O)[O-])CC1	none
Fc1cc(F)cc(Cc2nc3nccc(-c4ccncc4)n3n2)c1	none
COc1cccc2cc(-c3nnc(-c4ccc(Cl)cc4)o3)c(=O)oc12	none
Cc1ccc(CN2CCSc3ccc(C(=O)N4CCN(c5cc(C)ccc5C)CC4)cc32)cc1	Pf Dd2 growth 11µM
CSc1ccc(C2c3[nH]c4ccccc4c3CCN2C(=O)CCc2ccccc2)cc1 (configuration not stated)	none
COC(=O)C1=C(C)N(Cc2cccc(Cl)c2)C(=O)CC1c1ccccc1Cl (configuration not stated)	none
C[C@@H]1CCC[C@H](C)N1CC(=O)N1CCn2nc(Cc3ccccc3)cc2C1	Pf Dd2 growth 11µM
COc1cccc(NC(=O)C2CCN(S(=O)(=O)c3ccc4[nH]c5c(c4c3)CCCCC5)CC2)c1	none
COc1ccc2c(c1)C1(CCN(S(=O)(=O)c3ccc(Cl)cc3)C1)C(=O)N2C (configuration not stated)	none
O[C@H]1[C@H](NCC2CCCC2)[C@@H](c2ccccc2)C[C@H]1O	Pf Dd2 growth 1.8µM
COC(=O)C(C)Sc1ncnc2c1c(-c1ccccc1)cn2-c1ccc(F)cc1 (configuration not stated)	Pf Dd2 growth 5.6µM
Cn1nc(-c2ccccc2)cc1[C@H]1CN2CC[C@H]1C[C@@H]2CNS(=O)(=O)c1cccs1	none
Cc1ccc(C(=O)N2CCCC(c3nc(-c4cccnc4)no3)CCNC(=O)CC2)s1 (configuration not stated)	none
COc1ccc(-c2nc3c(c(=O)[nH]2)CCNC3)cc1	none
Cc1ccc(CN2C(=O)NC3(CCCN(C(=O)c4cccc(C)c4)C3)C2=O)cc1 (configuration not stated)	none
COc1ccc(CN[C@@H]2CCC[C@@H](C(=O)NCc3cc(C)on3)CC(=O)N(C)C2)cc1	none
O=C(NC[C@H]1OC[C@@H](NCc2ccccn2)[C@@H]1O)c1cccs1	none
N#CC1CCN(C(=O)C2CN(c3cccc(Cl)c3)C(=O)N2)CC1 (configuration not stated)	none
Cc1ncc2c(c1CNC(=O)C1CCc3ccccc3C1)CCNC2 (configuration not stated)	none
Cc1cc(C(=O)N2CCCCCCNC(=O)[C@@H]3C[C@@H](c4nc(-c5cccnc5)no4)C[C@@H]32)n(C)n1	none
COc1ccc(NC(=O)OC[C@H]2C[C@@H]3CCN2C[C@@H]3c2cc(C3CCCC3)nc(-c3ccncc3)n2)cc1	Pf Dd2 growth 1.8µM
O=C(CN1CCOCC1)N[C@@H]1CCOC[C@H]1Oc1ccc(C(=O)O)cc1	none
C=CC[C@@H]1CC=C[C@@H](C)N1C(=O)c1cc(OC)ccc1OC1CCN(C(=O)C2CC2)CC1	none
CS(=O)(=O)N1C[C@H]2CCN(C(=O)c3c(F)cccc3F)C[C@H]21	none
CCn1cc(C(=O)N2CCC3(CCCN(C)C3=O)C2)cn1 (configuration not stated)	none
O=C1c2[nH]nc(-c3ccccc3O)c2C(c2ccc(Cl)cc2)N1CCc1ccccc1 (configuration not stated)	Pf Dd2 growth 8.9µM
O=C(NCCc1nc2ccccc2n1Cc1ccc(Cl)cc1Cl)c1ccco1	Pf Dd2 growth 11µM
CC(=O)N[C@H](C)c1onc(-c2ccc(Cl)cc2)c1C(=O)O	none
O=C(CCn1cnc2ccccc21)N1CCn2nc(Cc3ccccc3)cc2C1	none
Cc1ccc(-c2nnc(Nc3ccc(Cl)c(Cl)c3)c3ccccc23)cc1S(=O)(=O)N(C)C	Pf Dd2 growth 10µM
CCCC(=O)NCCc1nc2ccccc2n1Cc1c(F)cccc1Cl	none
CC1CCc2c(cc(-c3ccccc3)n2-c2ccc(C(=O)NC(C)C)cc2)C1 (configuration not stated)	none
O=C(CCC1CCCC1)N1CCc2c([nH]c3ccccc23)C1c1ccc(F)cc1 (configuration not stated)	Pf Dd2 growth 11µM
COc1ccc(-c2c(C)c3ccc(O)c(CN4CCOCC4)c3oc2=O)cc1OC	none
O=C(O)c1cccc2c1CCN2C(=O)c1ccccc1	none
CC(C)N1CCC(CC(=O)N2CCn3nc(Cc4ccccc4)cc3C2)CC1	Pf Dd2 growth 10µM
O=C(c1ccc(Cl)cc1)N1C[C@@H](F)[C@@H](OCc2nc3ccccc3[nH]2)C1	none
O=Cc1cccc(-c2ccc(O)cc2)c1	none
COc1cccc(N2CC(C(=O)NCCCc3ccccc3)NC2=O)c1 (configuration not stated)	none
CNC(=O)[C@@H]1CN(C(=O)c2coc(C)n2)C[C@H]1COC	none
Cn1cc(-c2ccc(O)c(F)c2)c2nc(COc3ccc(Cl)cc3)cn2c1=O	Pf Dd2 growth 10µM
Cn1cc(-c2ccccc2F)c2nc(COc3ccc(C(=O)O)cc3)cn2c1=O	none
Cc1nc(-c2ccc(N(C)C)cc2)cc([C@H]2CN3CC[C@H]2C[C@@H]3COC(=O)NC(C)C)n1	none
Cc1nc(N2CCC(NC(=O)c3cccc(F)c3)CC2)cc(C(F)(F)F)n1	none

Screens from PubChem.
